Experimental findings from PubChem BioAssay AID588413 (Sanford-Burnham Center for Chemical Genomics, 2011) are described below.

Structures are written as SMILES. Among all 340,000 compounds or so, about 2,500 (0.74%) were called active.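 The calls were made as follows: active = inhibition above about 55% (limit read from the data); inactive = the rest.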 This excerpt belongs to a sample that is enriched for actives.

The assay can be described thus: Gli-Sufu pathway antagonists, primary screen, luciferase luminescence, Sufu-KO-LIGHT cells, uHTS (AID 588413).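 Also: 0% = DMSO-treated cells and 100% = wells with medium but no cells.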 The conditions noted are these: Sufu-KO-LIGHT fibroblasts, Gli luciferase reporter luminescence; at 5 µM; active compounds read high. For orientation: Reporter assays use an easily measured gene product as a stand-in for the process of interest.
Usually inhibition stands for the change of the read-out against control, counted positive when it falls. As to `COCCCNC(=S)N1CCCC(c2nc3cc(C)c(C)cc3[nH]2)C1` (configuration not stated), the inhibition was 15.7% (inactive).
With `Cc1ccc(NC(=O)c2sccc2C)cc1[N+](=O)[O-]` the figure was -30.3% (inactive).
With `c1ccc(C(=NNc2nc3ccccc3s2)c2ccccn2)cc1` the figure was 82.5% (active); with `CCN(CC)C(CNC(=O)CSc1nnnn1-c1cccc(F)c1)c1ccco1` (configuration not stated), 10% (inactive); with `CCOc1ccc(NC(=S)N2CCCCCC2)cc1`, -2.25% (inactive).
With `CCCCCCCCCCOC(=O)Cn1c(COc2cccc(OC)c2)[n+](C)c2ccccc21` the figure was 79.7% (active); with `Brc1ccc2nc(N3CCCC3)sc2c1`, -88.5% (inactive); with `O=C(NCCCN1CCCC1=O)C(=O)NCC1OCCN1S(=O)(=O)c1ccc(Br)cc1` (configuration not stated), 9.53% (inactive).
As to `Cc1ccc(C(=O)NCC(=O)O)s1`, the inhibition was -7.96% (inactive).
With `COc1ccccc1CCNC(=O)C(=O)NCCC1CCCCN1S(=O)(=O)c1cccs1` (configuration not stated) the figure was 55.6% (active); with `COc1cccc(NC(=O)Cn2cnc3sc(C)c(S(=O)(=O)N4CCN(C)CC4)c3c2=O)c1`, -2.51% (inactive).
With `CCOC(=O)C1CN(S(=O)(=O)c2ccc(OC)cc2)c2cc(Cl)ccc2O1` (configuration not stated) the figure was 21.4% (inactive); with `Cc1ccc(NC(=O)c2ccc(CSc3ncnc4nc[nH]c34)cc2)c(C)c1`, -3.19% (inactive); with `O=C(CNS(=O)(=O)c1ccc(Br)s1)N1CCN(C(=O)c2ccco2)CC1`, -4.48% (inactive).
With `CCc1nnc(NC(=O)CCN(c2ccc(C)cc2)S(=O)(=O)c2ccccc2)s1` the figure was -7.2% (inactive).
Consider `Cc1ccc(OCCNC(=O)CN2C(=O)NC3(CCCC3)C2=O)cc1`, for which the inhibition is -5.27% (inactive).
Then `O=C(CSc1cccc2cccnc12)N/N=C/c1cccnc1`, with 71% (active).
As for `COc1ccccc1C(=O)Nc1ccnn1C1CCN(Cc2cnn(C)c2)CC1`, the inhibition is 8.85% (inactive).
With `Cc1ccc(-c2cn3cc(C)ccc3n2)cc1` the figure was 63.8% (active); with `COc1ccc(OC)c(NC(=O)c2sc3nc(C)cc(C)c3c2N)c1`, -3.47% (inactive); with `C=CC[C@H](CC(=O)OC(C)(C)C)C(=O)OC[C@H]1CCCN1C(=O)[C@H](CC=C)CC(=O)N(CCO)Cc1ccccc1`, 7.8% (inactive).
Take `CSc1ncccc1C(=O)Nc1nc2ccc(F)cc2s1`: the inhibition was 56.9% (active).
Then `O=C(N/C(=C\c1ccc([N+](=O)[O-])cc1)C(=O)N1CCOCC1)c1cccc(Br)c1`, with 14.4% (inactive).
Then `O=S(=O)(Nc1ccc2nc(N3CCOCC3)sc2c1)c1ccccc1`, with -64.9% (inactive).
Then `CC(=O)N1c2ccc(S(=O)(=O)N3CCCC(C(=O)Nc4cccc(Cl)c4)C3)cc2CC1C` (configuration not stated), with -0.91% (inactive); and `Cc1cc(C)c(C)c(S(=O)(=O)Nc2cccnc2)c1C`, with 1.03% (inactive); and `Cn1nccc1C(=O)NC1CCCc2c1cnn2-c1ccccc1F` (configuration not stated), with 77.6% (active).
Turning to `Cc1ccc(C(CNC(=O)Nc2cccc(C)c2)N2CCN(C)CC2)cc1` (configuration not stated), the inhibition is 44.3% (inactive).
With `COC(=O)c1c(C)[nH]c(C(=O)NCCc2ccc(S(N)(=O)=O)cc2)c1C` the figure was -12.2% (inactive).
Then `CCc1ccc(C2C(C#N)=C(N)N(N3CCOCC3)C3=C2C(=O)CC(C)(C)C3)s1` (configuration not stated), with 96.7% (active); and `Clc1ccc(C[n+]2cc(-c3ccccc3)n3c2CCC3)cc1`, with 49.7% (inactive).
With `COc1cccc(/C=N/Nc2ccc(S(=O)(=O)Nc3ccccc3C(=O)O)cc2[N+](=O)[O-])c1O` the figure was 6.14% (inactive).
`COc1ccc(CNc2c(CO)cnc3c2cnn3C)cc1`: the inhibition is 25.4% (inactive).
Turning to `CCN1CCC2(CCN(Cc3cn[nH]c3-c3ccc(OC)c(F)c3)C2)C1` (configuration not stated), the inhibition is 7.07% (inactive).
Then `O=C(CN1CCN(S(=O)(=O)c2cc(Cl)ccc2Cl)CC1)c1ccc(O)c(O)c1`, with 58.2% (active); and `Fc1ccc(CNc2nc3ccccc3n3nnnc23)cc1`, with -6.79% (inactive).
With `CC(C)(C)c1ccc(Oc2ccc(N)cc2)cc1` the figure was 76.2% (active); with `O=C1[C@@H](c2ccccc2)[C@@H](c2ccccc2)N1c1cccnc1`, 7.59% (inactive); with `Cc1ccc(NC(=O)C(C)Sc2nnc(C3CC3)n2C2CC2)cc1S(=O)(=O)N1CCOCC1` (configuration not stated), 4.31% (inactive).
With `COc1cc(C(F)(F)F)c(C(=O)N(C)c2ccc(Cl)cc2)cn1` the figure was 0.82% (inactive).
Consider `O=C(c1ccccc1)c1ccc2nc(N3CCCCC3)c3nncn3c2c1`, for which the inhibition is 6.66% (inactive).
Then `Cc1oc2c(c1C(=O)N1CCOCC1)C(=O)c1ccccc1C2=O`, with 87% (active).
Then `O=C(O)c1ccc(/C=C2\SC(=S)N(NC(=O)c3ccc(Br)cc3)C2=O)cc1`, with 10% (inactive); and `Cc1ccc2c(=O)cc(C(=O)NCCc3ccc(S(N)(=O)=O)cc3)oc2c1C`, with -18.4% (inactive); and `CCCN(CCC)C(=S)Nc1cc(C(=O)OC)ccc1C(=O)OC`, with 1.47% (inactive).
With `N#Cc1c(-c2cccs2)nc(SCC(=O)c2ccc(Br)cc2)[nH]c1=O` the figure was 4.3% (inactive); with `OCC1(Cc2ccccc2)CCN(Cc2cc3ccccc3o2)CC1`, 22.4% (inactive).
As to `Cc1ccc(N2C(=O)C3C4C=CC(CC4)C3C2=O)cc1Cl` (configuration not stated), the inhibition was 6.68% (inactive).
With `CSc1nsc(SC)c1NC(=O)OC1CCCCC1` the figure was 3.57% (inactive); with `COC(=O)c1cccc(NC(=O)c2cccc(N3C(=O)CCC3=O)c2)c1`, 8.09% (inactive).
Then `CC(C)=CCCC1(C)C=Cc2c(ccc3c2[nH]c2cc(O)c(C)cc23)O1` (configuration not stated), with -3.46% (inactive); and `CC(C)NC(=O)C(=O)NCCN1CCN(S(=O)(=O)c2ccc(Cl)cc2)CC1`, with -1.75% (inactive).
Then `C=CCSc1nc2c(c(=O)[nH]1)C(C(C)C)C(C#N)=C(N)O2` (configuration not stated), with -7.54% (inactive); and `Cc1cc(C)n(-c2c(F)c(F)c(COC(=O)c3ccccc3)c(F)c2F)n1`, with 6.99% (inactive); and `Cc1ccc(-c2cc(C(=O)NC3CCN(Cc4ccccc4)CC3)c3ccccc3n2)cc1`, with 10.8% (inactive).
Regarding `N#Cc1ccc(C(=O)Nc2nc(-c3cccs3)c(C(=O)C(F)(F)F)s2)cc1`, the inhibition is 62.5% (active).
With `CC(=O)c1cccc(CN2CCC(CO)(Cc3ccccc3)CC2)c1` the figure was 30.4% (inactive).
With `Cc1cccc(C(=O)OCC(=O)Nc2sc3c(c2C#N)CCC3)c1` the figure was -6.89% (inactive).
With `CC(=O)OCC(COC(C)=O)OC(C)=O` the figure was -14.9% (inactive).
For the compound `CCCCCN(C(=O)NC(=O)Nc1cccc(C)c1C)S(C)(=O)=O`, the inhibition was -3.52% (inactive).
Then `NS(=O)(=O)c1ccc(CCNC(=O)CCCn2c(SCC(=O)N3CCCC3)nc3ccsc3c2=O)cc1`, with 79.4% (active).
With `COc1ccccc1CNC(=O)C1CCN(c2nc3ccccc3o2)CC1` the figure was 79.4% (active); with `Cc1ccc(F)c(NC(=O)CCc2ccccc2)c1`, -20.7% (inactive).
Then `CCC1=[N+]([O-])C(C)(/C(C)=N\O)N(O)C1(C)C` (configuration not stated), with 17.9% (inactive); and `Cc1ccc(S(=O)(=O)N(Cc2cc3ccccc3[nH]c2=O)CC2CCCO2)cc1` (configuration not stated), with 64.1% (active).
With `COc1ccc(F)cc1C(=O)C1CCCN(C(=O)CCc2ccccn2)C1` (configuration not stated), the inhibition is 12.7% (inactive).
Then `CCOc1ccc(/C=N/NC(=O)CSc2ccccn2)cc1O`, with 4.66% (inactive); and `COc1ccc(Br)cc1/C=N/Nc1ccc(Cl)c(C(=O)O)c1`, with 8.66% (inactive).
Then `O=C(Cn1nnc(-c2ccccc2)n1)NC(=O)NC1CCCC1`, with 0.46% (inactive); and `O=C1/C(=C/c2ccc(F)cc2)SC(=S)N1NS(=O)(=O)c1ccccc1`, with 59.1% (active); and `CCC(C)(C)NC(=O)C(c1ccc(O)cc1)N(Cc1ccco1)C(=O)CCC(=O)Nc1ccccn1` (configuration not stated), with -4.35% (inactive).
With `CCC(NC(=O)C1CCCC1)c1ccc(C)cc1` (configuration not stated) the figure was -10.2% (inactive); with `CCCN(C(=O)CSc1nnnn1C)c1c(N)n(Cc2ccccc2)c(=O)[nH]c1=O`, -4.32% (inactive); with `Cc1cc(=O)oc2cc(OCC(=O)N3CCN(c4ccc(F)cc4)CC3)c(Cl)cc12`, 6.77% (inactive).
Regarding `Cc1cc(C(=O)N/N=C/c2ccccn2)c2ccccc2n1`, the inhibition is 1.36% (inactive).
Then `CCOC(=O)C1CCCN(CCSc2ccc(C)cc2)C1` (configuration not stated), with 21.1% (inactive).
As to `Cc1cccc2nc(CSc3nc4[nH]ncc4c(=O)n3-c3cccc(Cl)c3)cc(=O)n12`, the inhibition is 67.7% (active).
With `C/C(N)=C(\C#N)C(=O)NCCc1ccccn1` the figure was -1.25% (inactive).
`Cc1nn(C(C)(C)C)c(OC(=O)CC(C)C)c1S(=O)(=O)c1ccccc1`: the inhibition was 12.6% (inactive).
With `CC(=O)Nc1ccc(S(=O)(=O)N(C)c2nc3ccccc3nc2Cl)cc1` the figure was 1.9% (inactive); with `CCOC(=O)c1sc2nc(C)nc(Nc3ccc(OC)c(OC)c3)c2c1C`, 12.9% (inactive); with `O=C(Cn1cc(C(=O)C2CC2)c2ccccc21)Nc1ccccc1Cl`, 60.8% (active).
With `CCCN(CCC)C(=O)C1c2ccccc2Oc2ccccc21` the figure was -1.09% (inactive); with `O=C(O)CCCn1c(=O)c2cccn2c2ccc(F)cc21`, 4.96% (inactive).
Then `COc1ccc(OC)c(/C=N/NC(=O)c2ccc[n+](CC(=O)c3ccccc3)c2)c1`, with 91.4% (active); and `Cc1cc(S(=O)(=O)N2CCOCC2)ccc1OCC(=O)Nc1cccc(C(F)(F)F)c1`, with -8.26% (inactive).
On to `COc1ccc(CNC(=O)CN(c2ccc(OC)c(Cl)c2)S(=O)(=O)c2ccc(C)cc2)cc1`, for which the inhibition is -11.6% (inactive).
Then `CC/C(O)=C1\C(=O)CC(C)(C)CC1=NCCc1nc2ccccc2[nH]1`, with 25.2% (inactive); and `CN(C)S(=O)(=O)c1ccc(Cl)c(NC(=O)COC(=O)CC(NC(N)=O)c2ccc(Cl)cc2)c1` (configuration not stated), with -2.2% (inactive).
Then `O=C(NN=Cc1ccc([N+](=O)[O-])cc1)C1CC1`, with -2.46% (inactive); and `O=C(Nc1ccccc1C(=O)Nc1ccncc1)c1ccc([N+](=O)[O-])cc1`, with -25.8% (inactive).
Then `CC(C)c1ccc(C=NNc2ccc([N+](=O)[O-])cn2)cc1`, with -110% (inactive).
As to `CCOc1cccc(C(=O)Nc2cnn(Cc3ccccc3)c2)c1`, the inhibition is -43.8% (inactive).
With `O=C(NNS(=O)(=O)Cc1ccccc1)c1ccc([N+](=O)[O-])cc1` the figure was -11.2% (inactive); with `COc1ccc(-n2c(SCC(=O)Nc3ccc4c(c3)OCO4)nnc2C(C)N2CCCCC2)cc1` (configuration not stated), 7.4% (inactive); with `CCOC(=O)c1c(C)[nH]c2c1-c1ccccc1C(=O)C2=O`, 95.8% (active).
As for `CC(=O)N1CCCc2cc(S(=O)(=O)N3CCCC(C(=O)N4CCN(c5cccc(Cl)c5)CC4)C3)ccc21` (configuration not stated), the inhibition was 64.5% (active).
With `COc1cccc(-n2nc(C(=O)N3CCN(Cc4ccccc4)CC3)c3ccccc3c2=O)c1` the figure was 11% (inactive).
Then `CC1(C)CC(=O)c2sc(N)nc2C1`, with 4.1% (inactive); and `COc1cc2ccccc2cc1C(=O)N1CCOCC1`, with -5.57% (inactive); and `NS(=O)(=O)c1cc(Cl)c(Cl)c(S(N)(=O)=O)c1`, with -6.05% (inactive).
Take `CCCCC(=O)Nc1ccc(C(=O)Nc2cc(C(F)(F)F)ccc2Cl)cc1`: the inhibition is 5.23% (inactive).
With `COc1ccccc1N1CCN(C(=O)c2cc(=O)c3cc(C)cc(C)c3o2)CC1` the figure was 56.9% (active).
With `C/C=C/c1ccc(OCC(=O)OCC(=O)Nc2c(C)nn(-c3ccccc3)c2C)c(OC)c1` the figure was -14.7% (inactive); with `COc1cccc(-n2cc(C(=O)O)c3ccccc3c2=O)c1`, 59.2% (active); with `COCOc1cc(O)c(C(=O)/C=C/c2ccc(OCOC)c(OCOC)c2)c(OCOC)c1`, 3.02% (inactive).
With `CC(C)(C)OC(=O)N(Cc1ccccc1)Cc1ccc(OCc2cccc(NC(=O)c3ccccc3)c2)cc1` the figure was 1.99% (inactive); with `CN(C)c1ccc(CNC2C3CC4CC(C3)CC2C4)cc1` (configuration not stated), 1.25% (inactive).
Turning to `CCOc1cccc(/C=N/NC(=S)NCCN2CCOCC2)c1O`, the inhibition is 81.1% (active).
With `NC(=O)NC(CC(=O)NNC(=O)c1ccccn1)c1ccc(Cl)cc1` (configuration not stated) the figure was 5.55% (inactive); with `COc1ccccc1C(CNC(=O)c1cccc(NS(=O)(=O)c2ccc(Br)cc2)c1)N(C)C` (configuration not stated), 4.43% (inactive); with `O=C1C=C(c2cc(C(F)(F)F)cc(C(F)(F)F)c2)C[C@@H](c2ccc3c(c2)OCO3)C1`, 6.64% (inactive).
